Reference: PubChem BioAssay
Activity calls are given as the source filed them. Unless noted, the rule behind the calls is not given here.

Key:
[1] = system: Wnt5a (protein binding on small-molecule microarray); assay: Wnt5a binders on small-molecule microarray, primary screen, biophysical, 635/667 nm fluorescence (AID 1142); details: 635 nm fluorescence, higher = more signal;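 note: fluorescence read at 667 nm with signal to noise per printed feature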
[2] = cell viability in Huh7 cells, primary screen, cytotoxicity control for HCV replication inhibitor project, CellTiter-Glo luminescence, basal, 48 h (AID 1143); details: Huh7 HCV replicon, higher = more signal, called active from +8 up or from −8 down;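 note: Huh7 hepatoma cells carrying a hepatitis C replication reporter with no stimulus; test concentration not given here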
[3] = P. aeruginosa biofilm formation inhibitors, primary screen, PAO1 strain, BacTiter-Glo luminescence, LB-PBS (AID 1144); details: 12 h, higher = more signal
[4] = CREB reporter modulators without forskolin, primary screen, cell-based, PC12, CRE-LacZ reporter, unstimulated (AID 1145); details: no forskolin, luminescence, 4.5 h, higher = more signal, called active from +8 up or from −8 down
[5] = CREB reporter modulators under forskolin, primary screen, cell-based, PC12, CRE-LacZ reporter, forskolin-stimulated (AID 1146); details: luminescence, 4.5 h, higher = more signal, called active from +8 up or from −8 down;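 note: PC12 cells with 6xCRE LacZ reporter stimulated by forskolin 10 µM; beta-galactosidase reporter signal reflecting CREB driven transcription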
[6] = target: Streptavidin (Streptomyces avidinii) (UniProt P22629); assay: streptavidin binders on small-molecule microarray, primary screen, artefact control for SMM compound annotation, biophysical, 635/667 nm fluorescence (AID 1147); details: streptavidin binding, higher = more signal;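 note: signal reflects streptavidin binding to arrayed compounds as a control protein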
Chain of Streptavidin (Streptomyces avidinii) (P22629 whole entry, looked up): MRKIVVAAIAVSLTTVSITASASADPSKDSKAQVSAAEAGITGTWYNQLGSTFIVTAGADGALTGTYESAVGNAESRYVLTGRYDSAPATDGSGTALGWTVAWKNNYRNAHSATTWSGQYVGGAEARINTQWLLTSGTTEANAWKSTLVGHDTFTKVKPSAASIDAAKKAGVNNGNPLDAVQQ

[7] = small-molecule binders of probe aInhba, primary screen, biochemical, small-molecule microarray, 635/667 nm fluorescence (AID 1148); details: higher = more signal;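 note: score merges 667nm spot fluorescence with signal-to-noise for antibody binding to printed compounds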
Torsin-1A (Homo sapiens) [8] = target: Torsin-1A (Homo sapiens) (UniProt O14656); assay: torsin A binders from cell lysate, primary screen, small-molecule microarray, wild-type, 635/667 nm (AID 1149); details: COS7 hTOR1A-WT lysate, 635 nm fluorescence, higher = more signal
Chain of Torsin-1A (Homo sapiens) (O14656 whole entry, looked up): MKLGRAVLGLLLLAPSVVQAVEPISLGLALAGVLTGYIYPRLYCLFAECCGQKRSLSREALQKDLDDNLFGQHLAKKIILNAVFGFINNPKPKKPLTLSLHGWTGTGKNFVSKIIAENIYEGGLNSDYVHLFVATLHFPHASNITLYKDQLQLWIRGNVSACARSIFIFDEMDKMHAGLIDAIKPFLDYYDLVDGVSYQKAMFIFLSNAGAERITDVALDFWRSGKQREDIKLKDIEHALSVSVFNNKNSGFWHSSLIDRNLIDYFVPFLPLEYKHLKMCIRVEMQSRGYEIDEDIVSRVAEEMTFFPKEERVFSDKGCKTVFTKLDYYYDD

Torsin-1A (Homo sapiens) [9] = target: Torsin-1A (Homo sapiens) (UniProt O14656); assay: small-molecule binders of mutant TOR1A in lysate, primary screen, cell lysate, small-molecule microarray, COS7 lysate, 635/667 nm fluorescence (AID 1150); details: COS7 hTOR1A mutant lysate, 635 nm fluorescence, higher = more signal;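 note: score pools 667 nm emission and signal to noise measuring lysate protein binding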
[10] = system: Sonic hedgehog protein (Shh); assay: small-molecule binders of Shh protein, primary screen, biochemical, small-molecule microarray, 635/667 nm fluorescence (AID 1151); details: small-molecule microarray binding, 635 nm fluorescence; higher = more signal;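 note: Shh protein binding to compounds spotted on small-molecule microarray slides; score combines spot fluorescence intensity with signal-to-noise across triplicate slides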

| SMILES | composite z-score [1] | z-score [2] | z-score [3] | z-score [4] | z-score [5] | composite z-score [6] | composite z-score [7] | composite z-score (Torsin-1A (Homo sapiens) [8]) | composite z-score (Torsin-1A (Homo sapiens) [9]) | composite z-score [10] |
| --- | --- | --- | --- | --- | --- | --- | --- | --- | --- | --- |
| CC(C)[C@H](NC(=O)OC(C)(C)C)[C@@H](O)CC(=O)C(C)(C)C | -0.103 | 0.207 (inactive) | -1.09 (inactive) | -0.795 (inactive) | -0.422 (inactive) | 0.247 | -0.148 | 0.322 | 0.0647 | 0.473 |
| CCOC(=O)[C@H](Cc1ccccc1)NC(=O)CCC1CC(OC(=O)NCCc2ccc(F)cc2)CC2(CCCC(COC(=O)NCCOc3ccccc3)O2)O1 (stereo not given in full) | 0.424 | -0.715 (inactive) | -0.661 (inactive) | -0.253 (inactive) | 0.327 (inactive) | 0.751 | -0.0762 | 0.227 | 1.11 | 1.23 |
| CC(CCN1CCCc2nc(C)c(C)cc21)=NO[C@@H](C)c1cn([C@H](CO)Cc2ccccc2)nn1 | 0.0241 | -0.0864 (inactive) | 0.0842 (inactive) | -1.21 (inactive) | -0.82 (inactive) | 0.525 | 0.153 | 0.639 | 0.686 | 0.71 |
| CCOC(=O)CCN1C(=O)[C@H]2[C@H]3[C@H](O)[C@H](O)CC(=NNC(=O)OCC)[C@H]3CC[C@H]2C1=O | -0.034 | -1.63 (inactive) | 1.25 (inactive) | -0.202 (inactive) | 0.531 (inactive) | -0.58 | -0.24 | 0.0668 | 0.204 | 1.1 |
| O=C1[C@H]2[C@H]3[C@H](O)[C@H](O)CC(=NO[C@@H]4O[C@H](CO)[C@@H](O)[C@H](O)[C@H]4O)[C@H]3CC[C@H]2C(=O)N1C[C@@H]1CCCO1 | 0.16 | 0.297 (inactive) | 0.261 (inactive) | -0.477 (inactive) | -0.105 (inactive) | 0.253 | -0.159 | 0.288 | 0.952 | -0.167 |
| COc1ccc(-c2cnnc(CCCn3ccnc3-c3ccccc3)n2)cc1 | 0.314 | -4.68 (inactive) | -0.459 (inactive) | 1.37 (inactive) | -0.631 (inactive) | 0.22 | -0.144 | 1.56 | 1.52 | 0.838 |
| CO[C@H]1COC(=O)[C@H](C)COC(=O)[C@H](C)NC(=O)CC=C[C@H]1C | 0.108 | -1.34 (inactive) | 0.598 (inactive) | 0.611 (inactive) | -0.506 (inactive) | -0.237 | -0.0762 | 1.26 | 1.18 | 1.88 |
| CCc1cc2c(nc1CC)CCN(CCC(C)=NO[C@@H]1O[C@H](COC(C)=O)[C@@H](OC(C)=O)[C@H](OC(C)=O)[C@H]1OC(C)=O)C2 | 0.503 | -1.9 (inactive) | -1.19 (inactive) | 4.05 (inactive) | -0.26 (inactive) | 0.963 | -0.089 | 0.439 | 0.495 | 1.88 |
| COc1ccc(OC[C@H]2CN3[C@@H](CC[C@@H](C)[C@@H]3c3ccc(Br)cc3)C(=O)O2)cc1 | -0.144 | -0.202 (inactive) | -0.225 (inactive) | 2.62 (inactive) | -0.165 (inactive) | 0.169 | -0.2 | 0.357 | 0.28 | 0.583 |
| O=C1C2=CC[C@H]3C(=O)N(c4ccc(F)cc4F)C(=O)[C@H]3[C@H]2[C@H](O)[C@@H]2O[C@H]12 | 0.28 | 0.612 (inactive) | -0.845 (inactive) | -0.202 (inactive) | 0.305 (inactive) | 0.447 | -0.0221 | 0.528 | 0.308 | 0.389 |
| O=C1CCCC=C1C(O)C1CCCCC1 (stereo not given) | -0.028 | 0.869 (inactive) | 0.993 (inactive) | 0.198 (inactive) | 0.85 (inactive) | -0.234 | -0.122 | -0.19 | 0.44 | 0.628 |
| C#CCCCON=C1C[C@@H](O)[C@@H](O)[C@@H]2[C@@H]3C(=O)N(C[C@@H]4CCCO4)C(=O)[C@@H]3CC[C@H]12 | -0.0106 | 0.119 (inactive) | 0.428 (inactive) | -0.564 (inactive) | 0.593 (inactive) | 0.66 | -0.128 | 0.372 | 0.406 | 0.554 |
| CC(=O)OC[C@H]1O[C@@H](ON=C(C)C)[C@H](OC(C)=O)[C@@H](OC(C)=O)[C@@H]1OC(C)=O | 0.47 | 0.238 (inactive) | -0.291 (inactive) | 0.499 (inactive) | 0.101 (inactive) | -1.26 | -0.0695 | 0.456 | 0.188 | -0.856 |
| COC(=O)[C@H](C)NC(=O)CCC1CC(OC(=O)NCc2cccc3ccccc23)CC2(CCCC(COC(=O)NCCCN3CCCC3=O)O2)O1 (stereo not given in full) | 0.205 | -0.0671 (inactive) | -1.07 (inactive) | -0.438 (inactive) | -0.178 (inactive) | 0.865 | -0.152 | 0.519 | 0.745 | 0.608 |
| CC(=O)OC[C@H]1O[C@@H](ON=C(C)CCN2CCCCc3nc(C)c(C)cc32)[C@H](OC(C)=O)[C@@H](OC(C)=O)[C@@H]1OC(C)=O | 0.752 | -2.39 (inactive) | 0.0375 (inactive) | 2.32 (inactive) | -0.494 (inactive) | -0.452 | 0.144 | 0.987 | 1.12 | 1.64 |
| CC(CCN1CCCCc2nc(C)c(C)cc21)=NO[C@H](C)c1cn([C@@H]2COC[C@H]2O)nn1 | 0.229 | -0.216 (inactive) | 0.184 (inactive) | -0.482 (inactive) | -0.445 (inactive) | 1.12 | -0.0701 | 2.71 | 2.5 | 2.01 |
| CC(C)CON=C1C[C@@H](O)[C@@H](O)[C@@H]2[C@@H]3C(=O)N(Cc4ccccc4)C(=O)[C@@H]3CC[C@H]12 | 0.0659 | -1.75 (inactive) | -1.46 (inactive) | -0.0223 (inactive) | 0.627 (inactive) | -0.682 | -0.212 | 0.0783 | 0.208 | 0.503 |
| CC(=O)OC[C@H]1O[C@H](C#CCC2CCCCC2)C=C[C@@H]1OC(C)=O | 0.293 | -2.43 (inactive) | 0.135 (inactive) | 0.105 (inactive) | 0.483 (inactive) | 0.176 | -0.0589 | 0.419 | 0.96 | 1.17 |
| CC(C)(C)N1C(=O)[C@H]2[C@H]3[C@H](O)[C@H](O)CC(=NOC[C@@H](O)COCc4ccco4)[C@H]3CC[C@H]2C1=O | -0.0267 | 0.186 (inactive) | -0.486 (inactive) | 0.701 (inactive) | -0.113 (inactive) | 0.422 | -0.0279 | 0.506 | 0.465 | -0.0386 |
| CC(C)CON=C1C[C@@H](O)[C@@H](O)[C@@H]2[C@@H]3C(=O)N([C@@H](C)c4ccccc4)C(=O)[C@@H]3CC[C@@H]12 | -0.0932 | -0.192 (inactive) | 0.374 (inactive) | 0.149 (inactive) | -0.776 (inactive) | 0.0337 | -0.0791 | -0.0344 | 0.118 | -0.104 |
| CCN1C(=O)[C@H]2[C@H]3[C@H](O)[C@H](O)CC(=NOC[C@@H](O)COCc4ccco4)[C@H]3CC[C@H]2C1=O | -0.13 | 0.337 (inactive) | -0.388 (inactive) | -0.926 (inactive) | -0.541 (inactive) | -1.09 | -0.241 | 3.04 | 2.87 | 1.97 |
| CC(=O)OC[C@H]1O[C@H](CC=NOC(C)CN2CCCCc3nc(C)c(C)cc32)C=C[C@@H]1OC(C)=O (stereo not given in full) | 0.696 | -0.402 (inactive) | 0.725 (inactive) | -0.157 (inactive) | 0.278 (inactive) | 1.87 | -0.137 | 3.43 | 2.9 | 1.48 |
| COC(=O)CC=C[C@@H](C)[C@@H](C=NOC[C@@H](O)COCc1ccco1)OC | -0.302 | 0.545 (inactive) | 1.47 (inactive) | -1.05 (inactive) | -0.252 (inactive) | 0.457 | -0.214 | 3.02 | 2.69 | 1.99 |
| C=CC[C@@H]1C=C[C@H](ON=CC[C@@H]2C=C[C@H](OC(C)=O)[C@@H](COC(C)=O)O2)[C@@H](CO)O1 | 0.521 | 0.0101 (inactive) | -0.325 (inactive) | -1.21 (inactive) | -0.66 (inactive) | 1.54 | 0.113 | -0.161 | 0.259 | 0.925 |
| O=C1[C@H]2[C@H]3[C@H](O)[C@H](O)CC(=NO[C@@H]4O[C@H](CO)[C@@H](O)[C@H](O)[C@H]4O)[C@@H]3CC[C@H]2C(=O)N1C[C@@H]1CCCO1 | 0.185 | -2.92 (inactive) | -0.131 (inactive) | 0.885 (inactive) | 0.0432 (inactive) | 0.0066 | -0.128 | 0.339 | -0.0388 | 0.89 |
| CO[C@H]1COC(=O)[C@H](CCSC)NC(=O)CC=C[C@@H](C)[C@H](OC)COC(=O)[C@@H](OCc2ccccc2)C=C[C@@H]1C | 0.211 | -1.45 (inactive) | -0.128 (inactive) | -0.0638 (inactive) | 0.74 (inactive) | -0.0966 | -0.101 | 1.78 | 0.732 | 1.9 |
| CC(C)CON=C1C[C@@H](O)[C@@H](O)[C@@H]2[C@@H]3C(=O)N(C(C)(C)C)C(=O)[C@@H]3CC[C@@H]12 | 0.167 | -2.95 (inactive) | -0.811 (inactive) | 1.7 (inactive) | 0.549 (inactive) | 0.0099 | -0.261 | 3.07 | 3.23 | 1.28 |
